In PMC5540273 (PLoS ONE, 2017):

Key:
Details in all cases: concentration: 1 μM, replicates: in singlicate; n = 1
PRKX = test system: PRKX
PRP4 = test system: PRP4
PYK2 = test system: T1, PYK2
T1 construct: gene PTK2B

QSK = test system: QSK
RAF1 = test system: RAF1
RET = test system: RET
RIOK1 = test system: RIOK1
RIOK2 = test system: RIOK2
RIOK3 = test system: RIOK3
RIPK1 = test system: RIPK1
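Note: KINOMEscan kinase panel screen.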

| SMILES | %Inh (PRKX) | %Inh (PRP4) | %Inh (PYK2) | %Inh (QSK) | %Inh (RAF1) | %Inh (RET) | %Inh (RIOK1) | %Inh (RIOK2) | %Inh (RIOK3) | %Inh (RIPK1) |
| --- | --- | --- | --- | --- | --- | --- | --- | --- | --- | --- |
| Cl.c1ccc(Cn2cnc3cc(Nc4ncnc5ccccc45)ccc32)cc1 [GW272142] | 31% | 28% | 10% | 0% | 3% | 3% | 35% | 0% | 38% | 8% |
| O=C1NC(=O)C(c2ccccc2)=C1Nc1cccc(O)c1 [SB-390534] | 0% | 0% | 12% | 9% | 13% | 0% | 0% | 0% | 0% | 0% |
| Nc1ncnc2c1ncn2-c1ccc(Cl)cc1 [AH2635] | 0% | 36% | 21% | 0% | 1% | 9% | 51% | 0% | 35% | 17% |
| Cc1nc(N(C)[C@H]2CN(C(=O)CC#N)CC[C@H]2C)c2cc[nH]c2n1 | 4% | 0% | 0% | 0% | 0% | 5% | 0% | 2% | 8% | 11% |
| Nc1ncnc2c1ncn2-c1cccc(F)c1 [SKF-97560] | 0% | 0% | 6% | 13% | 14% | 1% | 38% | 19% | 49% | 22% |
| CCn1c(-c2ccoc2)nc2cnccc21 [SB-733887] | 0% | 58% | 4% | 0% | 21% | 1% | 28% | 0% | 27% | 0% |
| CCc1nc(-c2cccc(C)c2)c(-c2ccncc2)s1 | 0% | 26% | 0% | 0% | 22% | 0% | 12% | 8% | 12% | 0% |
| CCc1ccc(-c2ccc3c(c2)-c2nn(C)cc2S(=O)(=O)N3C)cc1 | 0% | 27% | 0% | 0% | 19% | 16% | 15% | 0% | 0% | 12% |
| Fc1cccc(CSc2nnc(-c3ccc4c(c3)CCO4)o2)c1 | 7% | 0% | 8% | 0% | 2% | 0% | 0% | 5% | 8% | 3% |
| Cc1nnc(-c2ccc(C)c(-c3ccc(C(=O)O)cc3)c2)o1 [GW608005] | 0% | 8% | 0% | 0% | 0% | 2% | 15% | 19% | 0% | 5% |
| C[C@@H]1CC[C@H](C(=O)NC2CCCCC2)CN1c1cc(-c2ccc3c(N)n[nH]c3c2)nc(N)n1 [GSK2291363] | 84% | 26% | 24% | 7% | 16% | 53% | 96.1% | 22% | 93.7% | 22% |
| COc1ccc(-n2cnc3c(N)ncnc32)cc1 [SKF-97236] | 15% | 0% | 0% | 0% | 0% | 34% | 14% | 28% | 0% | 0% |
| COc1cc2nccc(Nc3ccc(OCc4ccc(NC(C)=O)cc4)cc3)c2cc1OC.Cl [GW440135] | 7% | 50% | 26% | 15% | 18% | 11% | 0% | 0% | 0% | 0% |
| COC(=O)c1c(-c2ccccc2)c2cc(Br)ccc2c(=O)n1Cc1ccc(NC(=O)CCC(=O)O)cc1 | 10% | 0% | 16% | 0% | 14% | 5% | 0% | 0% | 0% | 0% |
| Cl.NS(=O)(=O)c1cccc(Nc2cc(-c3ccc(F)cc3)n[nH]2)c1 [GW824645] | 0% | 0% | 0% | 0% | 10% | 0% | 0% | 0% | 11% | 0% |
| O=C(NCCNc1ccnc(Nc2ccc(F)cc2)n1)Nc1ccc2c(c1)OCO2 [GSK1379882] | 30% | 47% | 9% | 0% | 5% | 0% | 15% | 0% | 15% | 25% |
| Nc1nc(N)c2nc(-c3ccccc3)[nH]c2n1 [SKF-12778] | 7% | 0% | 0% | 10% | 11% | 25% | 20% | 37% | 8% | 18% |
| O=C(Nc1n[nH]c2nc(-c3ccccc3)c(Br)cc12)C1CC1 [SB-708998] | 0% | 3% | 0% | 0% | 14% | 74% | 35% | 17% | 24% | 48% |

| SMILES | %Inh (PRKX) | %Inh (PRP4) | %Inh (PYK2) | %Inh (QSK) | %Inh (RAF1) | %Inh (RET) | %Inh (RIOK1) | %Inh (RIOK2) | %Inh (RIOK3) | %Inh (RIPK1) |
| --- | --- | --- | --- | --- | --- | --- | --- | --- | --- | --- |
| O=C(Nc1n[nH]c2cc(-c3ccccc3F)ccc12)C1CC1 [SB-733371] | 0% | 7% | 15% | 6% | 35% | 0% | 50% | 0% | 63% | 78% |
| COc1cc(OC)cc(-c2cc3cnc(N)nc3nc2NC(=O)NC(C)(C)C)c1 | 5% | 0% | 4% | 0% | 0% | 32% | 8% | 0% | 45% | 0% |
| Cc1cccc(-c2nc(Nc3ccc4c(cnn4C)c3)c3ccccc3n2)n1 [GW876731] | 0% | 0% | 0% | 0% | 29% | 4% | 0% | 0% | 0% | 0% |
| Nc1ncnc2c1ncn2-c1cccc2ccccc12 [SKF-97184] | 0% | 0% | 4% | 6% | 0% | 0% | 7% | 0% | 5% | 0% |
| Cc1cccc(-c2cc(-c3c[nH]nc3-c3ccccn3)ccn2)c1 [GW679395] | 12% | 22% | 0% | 3% | 3% | 48% | 6% | 0% | 0% | 0% |
| Cc1nn2c(=O)cc(N3CCOCC3)nc2n1Cc1cccc(Cl)c1Cl [GSK2342769] | 8% | 15% | 6% | 8% | 15% | 72% | 38% | 36% | 11% | 0% |
| OCCCNc1nccc(-c2c(-c3cccc(C(F)(F)F)c3)nn3cc(C(F)(F)F)ccc23)n1 [GW630813] | 0% | 17% | 5% | 0% | 0% | 11% | 38% | 0% | 14% | 0% |
| CCC(=O)c1c(-c2ccccc2)c2cc(Cl)ccc2c(=O)n1Cc1cc(S(C)(=O)=O)n(CCC(C)(C)O)n1 | 30% | 0% | 0% | 8% | 14% | 14% | 8% | 42% | 0% | 20% |
| CCC(=O)c1c(-c2ccccc2)c2cc(Cl)ccc2c(=O)n1Cc1cc(C(=O)NC2CC2)n(C)n1 | 0% | 0% | 0% | 0% | 40% | 0% | 0% | 17% | 10% | 0% |
| COc1ccc(-c2cc3c(C)nc(N)nc3n([C@H]3CC[C@H](O)CC3)c2=O)cn1 | 0% | 0% | 0% | 0% | 0% | 0% | 0% | 0% | 0% | 0% |
| COc1cc(Nc2ccnc3ccc(C(F)(F)F)cc23)cc(OC)c1OC [GW577382] | 15% | 27% | 0% | 22% | 20% | 9% | 11% | 15% | 0% | 15% |
| Nc1n[nH]c2ncc(-c3ccccc3)cc12 [SB-517081] | 0% | 24% | 0% | 1% | 0% | 12% | 6% | 0% | 4% | 0% |
| Nc1n[nH]c2nnc(-c3ccccc3)c(-c3ccccc3)c12 [GW554060] | 18% | 8% | 0% | 0% | 18% | 0% | 32% | 13% | 0% | 0% |
| O=c1cc(N2CCOCC2)nc2n(Cc3ccc(F)c(Cl)c3)ccn12 [GSK2297099] | 20% | 17% | 0% | 2% | 54% | 0% | 5% | 18% | 14% | 1% |
| COc1ccc(-c2coc3ccc(-c4nnc(SCc5cccc(C#N)c5)o4)cc23)cc1 | 0% | 18% | 0% | 0% | 14% | 16% | 0% | 5% | 11% | 0% |
| Nc1nc(-c2ccccc2F)c(-c2ccnc3ccccc23)s1 [GW560459] | 4% | 33% | 0% | 0% | 8% | 0% | 40% | 52% | 25% | 0% |
| COc1cc(Nc2nccc(N3CCC(NC(=O)C4COc5ccccc5O4)C3)n2)cc(OC)c1OC (centres unmarked) [GSK1379761] | 15% | 32% | 18% | 2% | 7% | 2% | 66% | 0% | 43% | 7% |
